In PubChem BioAssay AID1159580 (chemical genetic matrix, 2015):
Hit rate of the full screen: of about 5,500 compounds, about 2,000 (36%) were called active. Another 18% or so got no clear call; they are omitted. Cut-off read from the data, not from the text of the source: active = normalized growth mostly below about 0.91 (no sharp cut-off); inconclusive = no clear call, values can overlap the other calls; inactive = mostly above about 0.92. The list shows a part of the results.

Assay: chemical genetic growth profiling, strain panel (AID 1159580);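 note: tested at 20 µM; growth read once vehicle control cultures reached saturation at 30 °C; 1 = growth at the plate median or of vehicle wells; lower values mean less growth of the strain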
Settings: S. cerevisiae deletion strains, growth OD

Measured: normalized growth

N=C(N)c1ccc(OCCCCCOc2ccc(C(=N)N)cc2)cc1
active: locus YBR279W, strain paf1, active compounds read low 0.93 | locus YCL029C, strain bik1, active compounds read low 0.89 | locus YCL061C, strain MRC1, active compounds read low 0.916 | locus YDR101C, strain arx1, active compounds read low 0.875 | locus YDR159W, strain sac3, active compounds read low 0.85 | locus YDR318W, strain mcm21, active compounds read low 0.878 | locus YDR502C, strain sam2, active compounds read low 0.907 | locus YER015W, strain faa2, active compounds read low 0.922 | locus YGL086W, strain mad1, active compounds read low 0.874 | locus YGL173C, strain kem1, active compounds read low 0.865 | locus YGL253W, strain hxk2, active compounds read low 0.8 | locus YHR079C, strain IRE1 (second series), active compounds read low 0.888 | locus YHR200W, strain rpn10, active compounds read low 0.871 | locus YIL125W, strain kgd1, active compounds read low 0.903 | locus YJL168C, strain set2, active compounds read low 0.925
inactive: locus YAL013W, strain DEP1, active compounds read low 1 | locus YAL021C, strain ccr4, active compounds read low 0.908 | locus YAL026C, strain drs2, active compounds read low 0.951 | locus YAL030W, strain snc1, active compounds read low 0.935 | locus YBL061C, strain skt5, active compounds read low 0.966 | locus YBR009C, strain hhf1, active compounds read low 0.952 | locus YBR021W, strain FUR4, active compounds read low 1.07 | locus YBR023C, strain chs3, active compounds read low 0.986 | locus YBR171W, strain sec66, active compounds read low 0.946 | locus YBR229C, strain ROT2, active compounds read low 0.978 | locus YBR231C, strain swc5, active compounds read low 0.919 | locus YCL011C, strain gbp2, active compounds read low 0.945 | locus YCL016C, strain dcc1, active compounds read low 0.939 | locus YCL069W, strain vba3, active compounds read low 0.963 | locus YCR088W, strain abp1, active compounds read low 0.966 | locus YDL005C, strain med2, active compounds read low 0.979 | locus YDL035C, strain GPR1, active compounds read low 0.901 | locus YDL040C, strain nat1, active compounds read low 0.965 | locus YDL074C, strain BRE1, active compounds read low 0.942 | locus YDL101C, strain DUN1, active compounds read low 0.989 | locus YDL134C, strain PPH21, active compounds read low 0.955 | locus YDL185W, strain tfp1, active compounds read low 0.964 | locus YDL192W, strain arf1, active compounds read low 0.933 | locus YDR001C, strain nth1, active compounds read low 0.974 | locus YDR069C, strain doa4, active compounds read low 1 | locus YDR137W, strain rgp1, active compounds read low 1 | locus YDR150W, strain NUM1, active compounds read low 0.989 | locus YDR162C, strain NBP2, active compounds read low 0.941 | locus YDR195W, strain ref2 0.968 | locus YDR297W, strain sur2, active compounds read low 0.958 | locus YDR334W, strain swr1, active compounds read low 0.958 | locus YDR335W, strain msn5, active compounds read low 0.977 | locus YDR388W, active compounds read low 0.938 | locus YDR392W, strain spt3, active compounds read low 0.808 | locus YEL003W, strain gim4, active compounds read low 0.929 | locus YEL037C, strain rad23, active compounds read low 0.945 | locus YEL061C, strain CIN8 (second series), active compounds read low 0.945 | locus YEL061C, strain CIN8, active compounds read low 0.965 | locus YER016W, strain bim1, active compounds read low 0.963 | locus YER110C, active compounds read low 0.95 | locus YER111C, strain swi4, active compounds read low 0.967 | locus YER155C, strain BEM2 (second series), active compounds read low 0.874 | locus YER155C, strain BEM2, active compounds read low 0.986 | locus YER167W, strain BCK2, active compounds read low 0.915 | locus YFR010W, strain ubp6, active compounds read low 0.954 | locus YGL078C, strain dbp3, active compounds read low 0.929 | locus YGL167C, strain pmr1, active compounds read low 0.974 | locus YGL227W, strain vid30, active compounds read low 0.984 | locus YGL240W, strain doc1, active compounds read low 0.991 | locus YGL248W, strain PDE1, active compounds read low 0.964 | locus YGR078C, strain PAC10, active compounds read low 0.947 | locus YGR135W, strain pre9, active compounds read low 0.937 | locus YGR229C, strain SMI1, active compounds read low 0.929 | locus YGR252W, strain gcn5, active compounds read low 0.819 | locus YHR013C, strain ard1, active compounds read low 1.09 | locus YHR027C, strain rpn1, active compounds read low 0.946 | locus YHR030C, strain SLT2, active compounds read low 0.974 | locus YHR094C, strain hxt1, active compounds read low 0.94 | locus YHR129C, strain ARP1, active compounds read low 0.968 | locus YHR142W, strain chs7, active compounds read low 0.972 | locus YIL066C, strain RNR3, active compounds read low 0.917 | locus YIL073C, strain SPO22, active compounds read low 0.675 | locus YIR030C, strain dcg1, active compounds read low 0.93 | locus YJL092W, strain hpr5, active compounds read low 0.919 | locus YJL095W, strain BCK1 (second series), active compounds read low 0.959 | locus YJL095W, strain BCK1, active compounds read low 0.892 | locus YJL115W, strain asf1, active compounds read low 0.923 | locus YJL129C, strain trk1, active compounds read low 0.995 | locus YJL134W, strain LCB3, active compounds read low 0.967 | locus YJL154C, strain vps35, active compounds read low 0.989 | locus YJL164C, strain tpk1, active compounds read low 0.974 | locus YJL166W, strain qcr8, active compounds read low 0.978 | locus YJL187C, strain SWE1 (second series), active compounds read low 0.929
